# A selection: hits, their analogues and other compounds. The true share with any hit is near 0.5%.
# E coli growth-1 = E. coli growth inhibition | Escherichia coli growth, OD600, 23 h; hits give low values | 330,000 tested, 0.21% active | AID 1053175 | OD600 absorbance (test concentration not listed);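 active means OD600 absorbance below the run mean of sample wells minus 3.6 SD, in any replicate, cut at about 0.56 in these data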
# Tat export inh = E. coli Tat transport inhibition. E. coli MC4100 TorA-mCherry Tat export, fluorescence. inhibition, % at 10 µM. 340,000 tested, 0.036% active;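 active means mean replicate inhibition at least 50% and at least half of replicates individually reaching 50%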;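 further: exported cargo escapes ClpAP degradation while cytoplasmic cargo is degraded and loses fluorescence; 0% = median of neutral control wells and 100% = median of NaSCN control wells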
# phage Ecoli inh = E. coli growth loss with phage present; growth absorbance; 360,000 tested, 0.26% active; inhibition, % at 11.9 µM; AID 651602; in the data active means inhibition above about 11%
# AddAB inh = less growth of phage-infected E. coli with AddAB. E. coli expressing H. pylori AddAB, absorbance growth. inhibition, % at 11.9 µM. 330,000 tested, 0.29% active. AID 435030; in the data active means inhibition above about 12%;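 further: 0% = vehicle wells of infected cells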
# E coli growth-2 = reduces bacterial viability in AddAB counter-screen; AID 449728; E. coli V3065 growth, OD600 absorbance, 18 h; inhibition, % at 11.9 µM; 330,000 tested, 0.27% active;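 active means inhibition above the campaign's mean inhibition across all tested compounds plus 3 SD, cut at about 9.9% in these data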;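 further: uninfected addAB+ strain grown without phage in ampicillin broth; 0% = DMSO wells and 100% = ciprofloxacin 0.95 µg/ml wells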
# RecBCD conf = growth loss of phage-infected V66 E. coli, RecBCD confirmation screen; E. coli V66 + T4 2- phage, growth OD; 890 tested, 45% active; inhibition, % at 11.9 µM; shares compounds with phage Ecoli inh;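 active means mean inhibition over triplicates exceeding the hit threshold derived in the original primary screen, cut at about 11% in these data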
# Ecoli viability = bacterial viability inhibition counter-screen for RecBCD | 890 tested, 29% active | inhibition, % at 11.9 µM | shares compounds with phage Ecoli inh | AID 651983 | E. coli viability, absorbance (OD) growth; in the data active means inhibition above about 20%;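 further: E. coli strain V66 grown with compound alone and no phage infection; 0% = bacteria with DMSO vehicle only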
# AddAB phage OD = growth loss of phage-infected AddAB E. coli, RecBCD counter-screen. shares compounds with phage Ecoli inh. E. coli expressing H. pylori AddAB + T4 phage, OD growth; gene 2 mutant T4, recBCD-deleted host. inhibition, % at 11.9 µM. 890 tested, 45% active;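 active means mean inhibition above the solvent-only control wells' mean plus 3 SD, cut at about 22% in these data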;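 further: higher means less bacterial growth from phage killing when AddAB is blocked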
# Starred values were filed as active, the others as inactive; u = inconclusive; x = no result given.
SMILES,E coli growth-1,Tat export inh,phage Ecoli inh,AddAB inh,E coli growth-2,RecBCD conf,Ecoli viability,AddAB phage OD
CCCCN1CC(=O)N2C(c3ccc(Cl)cc3)C3C(=O)N(CC)C(=O)C3[C@]2(Cc2ccccc2)C1=O (some centres not stated),0.68,x,x,x,x,x,x,x
CC1CC2C3CC(F)C4=CC(=O)C=C[C@]4(C)[C@@]3(F)C(O)C[C@]2(C)[C@@]1(O)C(=O)COC(=O)C(C)(C)C (some centres not stated),0.67,x,x,x,x,x,x,x
CN(C)C(=O)/C(=C\c1ccc(-c2cccc([N+](=O)[O-])c2)o1)NC(=O)c1ccccc1,0.67,0,3,1,2,x,x,x
Nn1c(SCc2cccc(Br)c2)nnc1-c1ccncc1,0.65,9,100*,-3,-5,2,2,0
O=C(COC(=O)C1CCN(S(=O)(=O)c2ccc3c(c2)OCCO3)CC1)NC1CCCCC1,0.68,2,2,0,3,x,x,x
Cc1ccc(NC(=O)c2cc(S(=O)(=O)N3CCOCC3)cn2C)cc1F,0.72,-10,29*,2,1,-3,-3,-8
Cc1ccc(CC(=O)Nc2ncc([N+](=O)[O-])s2)cc1,0.56,-15,13*,6,9,9,9,-2
O=Cc1cccnc1SCc1ccccc1,0.7,-1,99*,1,-1,-6,-6,0
Oc1ccc(N=Nc2ccc3c(c2)OCCO3)c2cccnc12,0.73,2,15*,8,6,7,9,8
FC(F)(F)c1cccc(NC(=S)NCc2ccccc2)c1,0.56,0,12*,9,7,5,7,7
CCN1CCN(C(=S)NC(=O)c2cc(OC)c(OC)c(OC)c2)CC1,0.7,2,2,1,2,x,x,x
Cc1ccc2c(Cl)cc(Cl)c(O)c2n1,0.064*,u,13*,x,x,7,9,8
Cc1ccc(S(=O)(=O)N2C(c3ccc(C(C)C)cc3)CC=C(C(=O)O)C2c2ccccc2)cc1 (configuration not stated),0.69,x,x,x,x,x,x,x
O=C1/C(=C/c2cccnc2)Oc2cc(OS(=O)(=O)c3ccccc3)ccc21,0.75,u,x,2,-2,x,x,x
CCOC(=O)N1C2=NC(C(=O)OC)=C(C(=O)OC)C3N(Cc4ccccc4)c4ccccc4[C@]23CC1C(=O)OC (some centres not stated),0.68,x,x,x,x,x,x,x
CN(CC(=O)Nc1cccc(F)c1)C(=O)CC1CCCCC1,0.63,4,11*,-4,-1,2,1,5
O=C(O)CC1S/C(=N/N=Cc2ccccn2)NC1=O (configuration not stated),0.64,x,x,x,x,x,x,x
CCN1CC2C3C(=O)N(C)C(=O)C3[C@](C)(C1=O)N2C(=O)c1ccccc1 (some centres not stated),0.7,x,x,x,x,x,x,x
CN(C)CCn1nnnc1SCC1=C(C(=O)O)N2C(=O)[C@@H](NC(=O)Cc3csc(N)n3)[C@H]2SC1,x,-3,99*,1,0,103*,105*,51*
Cc1cc(Cl)ccc1NNC(=O)c1cccs1,0.64,-15,6,5,3,x,x,x
CC1(C)OC(=O)C(=NNc2ccccc2)C(=O)O1,x,-3,1,3,-3,x,x,x
CC(C)(C)OC(=O)N1CCN(C(=O)c2[nH]cnc2C(=O)NC(Cc2ccccc2)C(=O)OCc2ccccc2)CC1 (configuration not stated),0.67,x,x,x,x,x,x,x
COc1cccc(N=Nc2ccc3cccnc3c2O)c1,0.71,-5,14*,7,15*,6,10,6
Nc1ncn([C@H]2C[C@H](O)[C@@H](CO)O2)c(=O)n1,x,-9,12*,3,4,14*,8,34*
Nc1nc(F)nc2c1ncn2[C@@H]1O[C@H](CO)[C@@H](O)[C@@H]1O,x,-9,75*,8,3,78*,79*,78*
SMILES,E coli growth-1,Tat export inh,phage Ecoli inh,AddAB inh,E coli growth-2,RecBCD conf,Ecoli viability,AddAB phage OD
Nc1ccc(CCC(=O)N2CCCC2)cc1,0.71,2,2,x,x,x,x,x
COc1ccc(CCNC(=O)C2CCN(S(=O)(=O)c3ccc(SC)cc3)CC2)cc1,0.71,9,17*,4,-3,-1,-2,-4
O=C(Cc1c(Cl)cccc1Cl)NN=Cc1cccnc1,0.7,x,x,x,x,x,x,x
N#Cc1c2ccc([N+](=O)[O-])cc2[n+]([O-])n1-c1ccccc1,x,0,17*,37*,38*,16*,18,51*
CSc1cccc(NC(=O)CCNC(=O)c2ccco2)c1,0.66,2,3,7,5,x,x,x
CNC(=O)c1[nH]cnc1C(=O)NC(CCCCNC(=O)OC(C)(C)C)C(=O)OC(C)(C)C (configuration not stated),0.7,x,x,x,x,x,x,x
O=C(COC(=O)c1ccccc1)Nc1ncc([N+](=O)[O-])s1,0.6,0,4,3,0,x,x,x
COc1ccc(C(=O)CSc2nnc3ccc(-c4ccccn4)nn23)cc1,0.74,-12,25*,1,1,-3,-3,-4
COc1ccc(C=NNc2cc(C)nc(-n3nc(C)cc3C)n2)cc1,0.68,x,x,x,x,x,x,x
Cc1ccc(NC(=S)Nc2ccc(OC(F)F)c(Cl)c2)cc1F,0.63,6,11*,2,1,6,7,5
COc1cc(C=NNC(=O)c2cccc(N3CCCC3=O)c2)ccc1O,0.67,x,x,x,x,x,x,x
O=[N+]([O-])c1ccc(N/N=C/c2ccc(O)c(O)c2O)c(S(=O)(=O)N2CCOCC2)c1,x,5,11*,x,x,9,10,11
O=C(c1ccc(NC2=NC3CS(=O)(=O)CC3S2)cc1)N1CCN(Cc2ccccc2)CC1 (configuration not stated),0.71,1,13*,-3,-1,-3,-3,0
Nc1nc2ccc(Cl)cc2o1,0.63,-16,13*,x,x,14*,16,37*
CC(C)(C)OC(=O)C(Cc1ccccc1)NC(=O)c1nc[nH]c1C(=O)NC(CCCCN)C(=O)OC(C)(C)C (configuration not stated),0.69,x,x,x,x,x,x,x
O=S(=O)(c1ccc(Cl)nc1)N1CCc2ccccc21,0.64,0,95*,-2,1,-1,0,-2
NC(=S)NN=Cc1cc(-c2cccc(N)c2)ccn1,x,x,21*,x,x,14*,16,32*
CC1(C)CCC[C@@]2(C)C1CC[C@@]1(C)Oc3ccc(O)cc3CC21 (some centres not stated),0.66,x,x,x,x,x,x,x
O=C(Nc1cc(Cl)ccc1O)c1snnc1-c1ccccc1,0.61,13,14*,11,9.8*,5,8,4
CC(=O)N1CCc2c(sc(NC(=O)c3ccc([N+](=O)[O-])o3)c2C#N)C1,0.67,3,8,x,x,x,x,x
Nc1nc(=S)c2ncn(C3OC(CO)CC3O)c2[nH]1 (configuration not stated),x,-3,12*,x,x,12*,11,38*
O=C(/C=C/c1ccccc1)c1cc(Br)ccc(=O)c1O,0.71,-10,27*,9,10*,16*,22*,6
CCOC1OC(C(=O)N2CCOCC2)=CC(C2CC2)C1CCCO (configuration not stated),0.69,x,x,x,x,x,x,x
O=S(=O)(c1ccccc1)[C@@]1(c2ccc(Br)cc2)CC2ON=C(c3cccc(Br)c3)C2C1 (some centres not stated),0.73,x,x,x,x,x,x,x
O=C(c1ccco1)N1CCCN(Cc2nc(-c3ccc4c(c3)OCO4)no2)CC1,0.68,4,15*,-2,0,1,1,-2
